Source: PubChem BioAssay (NCATS)
Results filed as inconclusive are left out. Active and inactive are the calls of the source. The call rests on the fitted dose curve; in most records, active means well fitted activation curve with a large enough effect; inconclusive means small, poorly fitted or top-dose-only effect; inactive means no such curve, though single readings can be large or run the other way.

target: Rap guanine nucleotide exchange factor 3 (Homo sapiens) (UniProt O95398); experiment: Confirmatory qHTS for agonist of cAMP-regulated guanine nucleotide exchange factor 3 (EPAC1) (AID 1645881); conditions: EPAC1 Rap1B BODIPY-GDP exchange fluorescence; series mostly up to 154 µM; activation: at the top concentration;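 further: EPAC1 catalysed release of BODIPY-GDP from Rap1B seen as fluorescence loss; 100% = effect of cAMP agonist control; nearly all actives have a fitted effect of over 75% in size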
Sequence (O95398 whole entry, looked up): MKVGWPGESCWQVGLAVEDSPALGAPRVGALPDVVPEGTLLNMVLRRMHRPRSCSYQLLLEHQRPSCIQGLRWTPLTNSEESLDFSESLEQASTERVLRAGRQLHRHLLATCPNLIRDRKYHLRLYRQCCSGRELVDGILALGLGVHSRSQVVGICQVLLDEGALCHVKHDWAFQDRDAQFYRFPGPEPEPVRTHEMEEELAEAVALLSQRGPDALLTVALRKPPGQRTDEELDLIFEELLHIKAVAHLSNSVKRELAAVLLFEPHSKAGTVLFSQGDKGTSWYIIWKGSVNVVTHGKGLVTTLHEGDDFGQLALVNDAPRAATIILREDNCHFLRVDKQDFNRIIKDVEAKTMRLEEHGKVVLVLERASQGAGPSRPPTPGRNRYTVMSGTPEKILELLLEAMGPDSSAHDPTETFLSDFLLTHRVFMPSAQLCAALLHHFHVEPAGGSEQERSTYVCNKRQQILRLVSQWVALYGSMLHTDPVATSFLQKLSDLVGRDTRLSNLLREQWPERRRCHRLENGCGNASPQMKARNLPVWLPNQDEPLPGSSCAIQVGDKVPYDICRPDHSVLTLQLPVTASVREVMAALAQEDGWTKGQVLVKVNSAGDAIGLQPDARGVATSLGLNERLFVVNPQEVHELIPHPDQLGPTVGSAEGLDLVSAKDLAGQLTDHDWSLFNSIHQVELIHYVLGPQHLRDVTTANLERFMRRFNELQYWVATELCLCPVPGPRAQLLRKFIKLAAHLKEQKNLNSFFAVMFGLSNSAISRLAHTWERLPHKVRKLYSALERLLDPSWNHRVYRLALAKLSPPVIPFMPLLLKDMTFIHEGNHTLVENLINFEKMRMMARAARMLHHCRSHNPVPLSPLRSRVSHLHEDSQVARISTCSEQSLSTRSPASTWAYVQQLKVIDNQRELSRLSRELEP

activation, inactive:
O=c1c2ccccc2oc2ccc(Oc3ccccc3)cc12 8.55%
Cc1cc(C(=O)NCc2nc(-c3cccc(NC(=O)c4ccccc4)c3)oc2C)nc(C)n1 -1.58%
Cc1cccc(N(C(=O)c2csnn2)C(C(=O)NCc2ccccc2)c2cccs2)c1 (configuration not stated) 1.62%
COc1ccc(C(=O)NC2CCCc3ccccc32)c(OC)c1OC (configuration not stated) 21.6%
CC(C)C[C@@H](COc1ccccc1)N1CCN(Cc2ccccc2)CCC1=O 11.8%
Cc1ccc2c(/C=C/c3ccc(N(C)C)cc3)ccnc2c1C 5.43%
Cc1cc(C)c2nccc(/C=C/c3ccc(N(C)C)cc3)c2c1 20.8%
CC/C(=C/c1ccccc1OC)c1cc(-c2ccccc2)cc2oc3ccccc3c12 4.67%
Cn1cc(/C=C/c2ccc3ccccc3n2)c2ccccc21 -3.19%
O=C(Nc1ccc(Cl)cc1)N[C@@H]1CC[C@H](CCNS(=O)(=O)c2ccccc2F)O[C@@H]1CO 14.4%
CCc1ccc2c(c1)C(NC(C)=O)C(=O)N2CCN1CCOCC1 (configuration not stated) 15.9%
COCCN(CCOC)c1nc(-c2ccccc2)nc2ccccc12 16.5%
Cc1ccc(S(=O)(=O)N2[C@@H](c3cccc(Cl)c3)C(C(=O)O)=CC[C@H]2c2ccc(C(C)C)cc2)cc1 -20%
CC(C)(C)[C@H]1CCC(=O)N([C@H](CN=[N+]=[N-])Cc2ccccc2)CC1 7.91%
Cc1ccc2nccc(/C=C/c3ccc(N(C)C)cc3)c2c1 11.3%
Cc1cnc2ccccc2c1/C=C/c1ccc(N(C)C)cc1 9.16%
COc1cc(CCN(C(=O)c2cccc(S(C)(=O)=O)c2)C(CCc2ccccc2)c2nc3ccccc3[nH]2)cc(OC)c1 (configuration not stated) 6.57%
